From PubChem
Sampled rows, rich in hits. Any-hit rate of the full collection: about 21%.
Pf growth 96h = inhibits malaria parasite growth, 96 h; AID 504834; Potency, µM (top dose mostly 28.7 µM), inactives show top-dose activity change, negative = inhibition, hits mostly inhibitors; P. falciparum luciferase reporter growth, 96 h; actives 6.9% (n = 320,000); also: potency is read from the fitted curve at half-maximal effect; % is scaled to controls: 0 for no effect and ±100 for the full control effect
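Readout is luminescence from an integrated firefly luciferase in P. falciparum. Red cells, 2% hematocrit and 0.05% parasitemia final, were cultured with compound through two parasite generations (96 hours) at 37 C, 5% CO2.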
Shiga toxin inh = inhibitors of Shiga toxin in Vero cells; inhibition, % at 38.7 µM; Vero cells, Shiga toxin protein synthesis inhibition reporter; actives 9.2% (n = 290,000); in the data active = inhibition mostly above about 28%, no sharp cut-off; inactive = mostly below about 43%; also: 0% is about no effect
Pf growth 48h = inhibits P. falciparum growth in the first generation, 48 h | P. falciparum luciferase growth in erythrocytes, 48 h | Potency, µM (titrated, usually from 28.7 µM), for the others: at the top dose activity change, negative = inhibition, most hits filed as inhibitors | actives 5.9% (n = 310,000) | AID 504832; also: potency is read from the fitted curve at half-maximal effect; % is scaled to controls: 0 for no effect and ±100 for the full control effect
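Growth was read as firefly luciferase luminescence after a 48 h, 37 C, 5% CO2 exposure of compounds to reporter-bearing P. falciparum cultures (0.1% parasitemia, 2% hematocrit final) in Albumax-supplemented RPMI 1640.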
NS1 inh = influenza NS1 inhibition; Potency, µM (doses to about 46.1 µM), without a hit: at the top dose activity, positive = more growth; actives 0.4% (n = 270,000); calls by dose curve; also: potency is read from the fitted curve at half-maximal effect; actives are rising curves; nearly all actives have a fitted effect of over 50% in size
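A cell-based growth assay was used: compounds that relieve NS1-induced slow growth of budding yeast raise OD600. Assay medium was yeast nitrogen base with ammonium sulphate and -URA supplement, pH 6.0, with 2% galactose.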
SARS PLpro yeast = blocks SARS-CoV papain-like protease in a yeast assay; Potency, µM (highest dose often 32.9 µM), inactives show at the highest dose activity, positive = growth rescue, usual class: activators; S. cerevisiae expressing SARS-CoV PLpro, growth rescue; actives 0.19% (n = 330,000); calls by dose curve; also: potency is read from the fitted curve at half-maximal effect; 0% is about no effect; nearly all actives have a fitted effect of over 55% in size
Cycloheximide cs = counter-screen for Shiga toxin inhibitors: cycloheximide protein synthesis inhibition; actives 12% (n = 300,000); max response, %; AID 2314; cell reporter, cycloheximide protein synthesis inhibition counterscreen; in the data active = max response mostly above about 13%, no sharp cut-off; inactive = mostly below about 14%; also: read at 38.3 µM for the half of the compounds with a filed dose; 0% is about no effect
An asterisk follows results filed as active; ? = inconclusive; · = no result shown. Unless noted, calls follow the shape of the dose curve; as a rule, active = well fitted inhibition curve with a large enough effect; inconclusive = small, poorly fitted or top-dose-only effect, or another doubt; inactive = no such curve, though single readings can be large or run the other way.

SMILES	Pf growth 96h	Shiga toxin inh	Pf growth 48h	NS1 inh	SARS PLpro yeast	Cycloheximide cs
CN(CC1CCCCO1)C(=O)c1cc(COc2ccc(F)cc2Cl)on1 (stereo unspecified)	26%	-11	?	5%	0%	-2
CCN(CC)S(=O)(=O)c1ccc2oc(C(=O)N3CCc4ccccc4C3)c(C)c2c1	9.3µM*	4	?	28%	2%	-5
CCCCN(C(=O)NCCCCCCNC(=O)N(CCCC)C1CCS(=O)(=O)C1)C1CCS(=O)(=O)C1 (stereo unspecified)	?	2	?	-3%	0%	4
NC(=O)c1ccc([N+](=O)[O-])cc1Cl	11µM*	·	?	·	·	·
CC1=CC(C)(C)[N+](C)(C)c2ccc(C)cc21	?	10	2.6µM*	1%	0%	-3
O=C(Nc1ccc2c(c1)OCO2)c1cc(-c2cccnc2)nc2ccccc12	?	71	0%	3%	-2%	16*
Cc1ccc(NC(=S)N(Cc2cccs2)Cc2cc3cccc(C)c3[nH]c2=O)cc1	7.4µM*	-7	-28%	12%	-6%	-1
COc1ccc(C(=O)C[n+]2ccc3ccccc3c2C)cc1	?	94*	?	-4%	-2%	45*
CC1(c2ccc(OC(F)F)cc2)NC(=O)N(CC(=O)Nc2ccc3[nH]c(=O)[nH]c3c2)C1=O (stereo unspecified)	?	·	?	·	-6%	·
CN(CCO)Cc1ncccc1O	·	·	·	-4%	·	·
CCc1ccc2oc(-c3cc(N=Cc4cccc(OC)c4O)ccc3O)nc2c1	·	104*	-90%	1%	-3%	29*
O=c1cc(CCl)[nH]c2nc3ccccc3n12	45%	14	-1%	0%	-1%	-3
COc1cc(/C=N/n2cc(-c3ccccc3)[nH]c2=S)cc(OC)c1O	?	36	12µM*	3%	-3%	62*
Cc1cccn2cc(-c3ccc4c(c3)NC(=O)CO4)nc12	92%	61*	83%	-3%	-1%	31*
O=C(COC(=O)C1CC(=O)N(Cc2ccccc2)C1)Nc1ccc(Cl)cc1F (stereo unspecified)	17%	-9	-16%	·	0%	-3
O=C(O)c1ccnc(SCC(=O)c2ccccc2)c1	-25%	-3	11%	11%	18%	-2
CCCn1nc(NC(=O)c2cccs2)c2cc3ccccc3nc21	?	43	?	-62%	-7%	10
Cc1ccc(-c2nnc(Nc3ccc(CC(N)=O)cc3)c3ccccc23)cc1S(=O)(=O)NCCO	4%	1	6.6µM*	-1%	-4%	2
Cc1onc(-c2ccccc2)c1C(=O)OCCOc1ccccc1F	-27%	37	?	-46%	-5%	34*
Cc1nc(N)nc(N/N=C/c2ccccc2)n1	59%	41*	48%	-3%	-1%	14*
O=C1NC(=O)C(=Cc2ccc(OCC(=O)N3CCOCC3)cc2)C(=O)N1	39%	12	0%	-17%	-1%	8
O=C1CC(c2cccs2)Cc2nc(NC(=O)C3CC3)ncc21 (stereo unspecified)	-7%	36	-4%	-5%	0%	2
C=CCN([C@@H](CC(C)C)C(=O)OC)S(=O)(=O)N(CC=C)[C@@H](CC(C)C)C(=O)OC	?	·	4.7µM*	·	3%	·
CCN(C1CCCCC1)S(=O)(=O)c1ccc(S(=O)(=O)NCCc2ccncc2)cc1	?	-6	·	-96%	6%	-3
Nc1nc2cc(S(=O)(=O)NC3=NCCCCC3)ccc2s1	?	10	?	12%	3%	-1
SMILES	Pf growth 96h	Shiga toxin inh	Pf growth 48h	NS1 inh	SARS PLpro yeast	Cycloheximide cs
CCc1cc(Cn2nc(-c3ccccc3)cc2C(=O)NCc2ccccc2OC)on1	?	·	10µM*	·	-13%	·
Cc1ccc(S(=O)(=O)Nc2ncnc3ccccc23)cc1	35%	27	26%	-8%	-1%	16
CCCCNC(=S)NCC(c1ccccc1)c1c[nH]c2ccccc12 (stereo unspecified)	?	-7	?	3%	-6%	-1
Cc1ccc2nc(-c3ccccc3)cc(C(=O)N(C)CC(=O)Nc3ccccc3Br)c2c1	?	·	13µM*	·	3%	·
CC(=O)Nc1ccc2cc3ccc(NC(C)=O)cc3nc2c1	?	30	?	8%	0%	21*
O=C(CN1CCN(S(=O)(=O)c2ccccc2F)CC1)NC1CCCC1	15%	-3	10%	3%	0%	0
